# Assay results published in the supplement of paper PMC9262897, “Low-cost anti-mycobacterial drug discovery using engineered E. coli” (Nature Communications, 2022).
# Where a name gives a salt, the structure may show the parent alone. ± gives the standard deviation of the averaged measurements.
# Test system: E. coli TESEC Mtb Alr
# Test: growth (OD600 after 10 h); higher = more growth (less inhibition)
# Conditions: arabinose 100000 nM; compound 0.1 mM; raw OD600 reference: median of DMSO wells 0.201, cell-free background 0.041
# Method: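 TESEC Mtb Alr E. coli, or the Alr+ wild-type control, in 384-well plates with Prestwick library compounds at 0.1 mM and 1% DMSO, across arabinose induction levels of 1E3 to 1E7 nM. Growth is read as OD600 after 10 h at 37 °C in triplicate biological replicates.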
row,Structure (SMILES),growth
1,COc1cc(C(=O)NS(=O)(=O)c2ccccc2C)ccc1Cc1cn(C)c2ccc(NC(=O)OC3CCCC3)cc12 [Zafirlukast],0.164 ± 0.0027
2,NNc1nncc2ccccc12 [Hydralazine hydrochloride],0.174 ± 0.013
3,"Nc1c2c(nc3ccccc13)CCCC2O (racemic) [Hydroxytacrine maleate (R,S)]",0.202 ± 0.025
4,CCN(CC)CCOC(=O)C1(C2CCCCC2)CCCCC1 [Dicyclomine hydrochloride],0.157 ± 0.016
5,O=C(Oc1cccc2cccnc12)c1ccccc1 [Benzoxiquine],0.172 ± 0.014
6,O=C1CC2(CCCC2)CC(=O)N1CCCCN1CCN(c2ncccn2)CC1 [Buspirone hydrochloride],0.184 ± 0.028
7,CCN(CC)C(=O)C1(c2ccccc2)CC1CN (stereo not given) [Milnacipran hydrochloride],0.202 ± 0.006
8,CCN(CC)CC#CCOC(=O)C(O)(c1ccccc1)C1CCCCC1 (stereo not given) [Oxybutynin chloride],0.131 ± 0.072
9,C[C@]12C=CC(=O)C=C1CC[C@H]1[C@@H]3C[C@@H](O)[C@](O)(C(=O)CO)[C@@]3(C)C[C@H](O)[C@@]12F [Triamcinolone],0.157 ± 0.014
10,O=C(CCCCC(=O)Nc1c(I)cc(I)c(C(=O)O)c1I)Nc1c(I)cc(I)c(C(=O)O)c1I [Iodipamide],0.191 ± 0.0062
11,CCN(CCO)CCCC(C)Nc1ccnc2cc(Cl)ccc12 (stereo not given) [Hydroxychloroquine sulfate],0.19 ± 0.015
12,Cc1ccsc1/C=C/C1=NCCCN1C [Morantel tartrate],0.204 ± 0.012
13,Cc1noc(NS(=O)(=O)c2ccc(N)cc2)c1C [Sulfisoxazole],0.213 ± 0.042
14,C=CCOc1ccccc1OCC(O)CNC(C)C (stereo not given) [Oxprenolol hydrochloride],0.1983 ± 0.00078
15,CCOc1ccc2c(c1)C(C)=CC(C)(C)N2 [Ethoxyquin],0.192 ± 0.017
16,CC1Cc2ccccc2N1NC(=O)c1ccc(Cl)c(S(N)(=O)=O)c1 (stereo not given) [Indapamide],0.191 ± 0.015
17,CCC(=O)OCC(=O)[C@@]1(OC(=O)CC)[C@H](C)C[C@H]2[C@H]3[C@H]([C@@H](O)C[C@@]21C)[C@@]1(C)C=CC(=O)C=C1C[C@H]3Cl [Alclometasone dipropionate],0.226 ± 0.07
18,Cc1scc2c1N(C(=O)CN1CCN(C)CC1)c1ccccc1NC2=O [Telenzepine dihydrochloride],0.208 ± 0.012
19,O=C1CC[C@@H](C(=O)N2CSC[C@H]2C(=O)O)N1 [Pidotimod],0.184 ± 0.032
20,CCC1NC(=O)c2cc(S(N)(=O)=O)c(Cl)cc2N1 (stereo not given) [Quinethazone],0.219 ± 0.0029

row,Structure (SMILES),growth
1,CN1CCCN(C(c2ccccc2)c2ccc(Cl)cc2)CC1 (stereo not given) [Homochlorcyclizine dihydrochloride],0.09 ± 0.04
2,C1N2CN3CN1CN(C2)C3 [Methenamine],0.198 ± 0.025
3,CC(C)(O/N=C(\C(=O)N[C@@H]1C(=O)N2C(C(=O)[O-])=C(C[n+]3ccccc3)CS[C@H]12)c1csc(N)n1)C(=O)O [Ceftazidime pentahydrate],0.0423 ± 0.0036
4,CC(C(O)c1ccc(O)cc1)N1CCC(Cc2ccccc2)CC1 (stereo not given) [Ifenprodil tartrate],0.194 ± 0.0092
5,CCN(CC)CCNC(=O)c1ccc(N)cc1 [Procainamide hydrochloride],0.209 ± 0.043
6,CC[C@H]1OC(=O)[C@H](C)[C@@H](O[C@H]2C[C@@](C)(OC)[C@@H](O)[C@H](C)O2)[C@H](C)[C@@H](O[C@@H]2O[C@H](C)C[C@H](N(C)C)[C@H]2O)[C@](C)(O)C[C@@H](C)CN(C)[C@H](C)[C@@H](O)[C@]1(C)O [Azithromycin],0.0416 ± 0.00058
7,"OC(CCN1CCCCC1)(c1ccccc1)C1CCCCC1 (stereo not given) [Trihexyphenidyl-D,L Hydrochloride]",0.194 ± 0.0034
8,CN1C(C(=O)Nc2ccccn2)=C(O)c2ccccc2S1(=O)=O [Piroxicam],0.18 ± 0.013
9,c1ccc(CN(CC2=NCCN2)c2ccccc2)cc1 [Antazoline hydrochloride],0.194 ± 0.021
10,CCCc1nc2c(C)cc(-c3nc4ccccc4n3C)cc2n1Cc1ccc(-c2ccccc2C(=O)O)cc1 [Telmisartan],0.19 ± 0.016
11,Nc1nc(F)nc2c1ncn2[C@@H]1O[C@H](CO)[C@@H](O)[C@@H]1O [Fludarabine],0.168 ± 0.011
12,CN1CCOC(c2ccccc2)c2ccccc2C1 (stereo not given) [Nefopam hydrochloride],0.185 ± 0.012
13,NCCCC(O)(P(=O)(O)O)P(=O)(O)O [Alendronate sodium],0.24 ± 0.033
14,Clc1ccccc1C(c1ccccc1)(c1ccccc1)n1ccnc1 [Clotrimazole],0.0437 ± 0.0032
15,"O=C1c2cccc(O)c2C(=O)c2c(O)cccc21 [1,8-Dihydroxyanthraquinone]",0.138 ± 0.0019
16,CC(N/C(=N\C#N)Nc1ccncc1)C(C)(C)C (stereo not given) [Pinacidil],0.219 ± 0.0078
17,COc1ccc2c(c1)c(CC(=O)OCC(=O)O)c(C)n2C(=O)c1ccc(Cl)cc1 [Acemetacin],0.139 ± 0.0049
18,O=C(O)c1ccccc1C(=O)Nc1ccc(S(=O)(=O)Nc2nccs2)cc1 [Phthalylsulfathiazole],0.198 ± 0.02
19,c1ccc2c(c1)CCCC2C1=NCCN1 (stereo not given) [Tetrahydrozoline hydrochloride],0.184 ± 0.015
20,Cc1nnc(NS(=O)(=O)c2ccc(N)cc2)s1 [Sulfamethizole],0.211 ± 0.032
